Cardio protect – protects H9c2 cardiomyocytes from peroxide injury; H2O2 injury protection, ATPLite, 2 h; protection from H2O2 cell death, % at 20 µM; 360,000 compounds, 0.63% hits; AID 588492;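 active = compounds giving at least 50% protection of heart cells from peroxide-induced death in the single-dose screen, raw or plate-pattern-corrected value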;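 also: 0% = DMSO wells with peroxide and 100% = DMSO wells without peroxide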
Glyco luc inh – N-linked glycosylation inhibition; AID 588692; reporter increase, % at 12.5 µM; D54 ERlucT glycosylation luciferase reporter, 24 h; percent of 100 nM tunicamycin response; 360,000 compounds, 0.23% hits;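 active = mean luciferase reporter signal, scaled so untreated is 0 and the glycosylation-blocking control 100, at or above a set limit in every replicate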;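 also: luciferase carries N-glycosylation sites so blocking glycosylation raises the light; 0% = median of neutral control wells and 100% = median of 100 nM tunicamycin wells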
aDG glyco up – increases alpha dystroglycan glycosylation. activation, % at 10 µM. 360,000 compounds, 0.22% hits. AID 624168. Pro5-aDG cells, alpha-DG glycosylation AlphaScreen (IIH6); 0% Pro5, 100% B10-LARGE cell signal;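 active = activation of at least 8% versus controls, or a plate z-score of at least 8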;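 also: Pro5 are CHO cells carrying HIG-tagged alpha-DG that lacks glycosylation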
Vif inh – blocks HIV Vif function; 340,000 compounds, 0.35% hits; HEK293T cells, Vif self-association by quenched fluorescence, imaging, 24 h; inhibition, % at 7.49 µM; in the data active = inhibition above about 50%, passing the limit was not always enough
ARNT-TACC3 inh – disrupts binding between human ARNT and TACC3; Q9Y6A5; AlphaScreen His-ARNT PAS-B/GST-TACC3 binding, luminescence; TACC3 fragment carries E629A point mutation; inhibition, % at 9.99 µM; 390,000 compounds, 0.66% hits;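 active = mean inhibition of replicates at least 50% and at least half of replicates each reaching 50%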;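 also: 0% = complete ARNT plus TACC3 wells and 100% = ARNT alone without TACC3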
* hit, by the source's call; i = inactive; . = not tested or not shown; ! = a repeat was not active. This is a sample that favours compounds with a hit; in the whole collection about 1.7% have one here.

SMILES | Cardio protect | Glyco luc inh | aDG glyco up | Vif inh | ARNT-TACC3 inh
N#C/C(=C\c1cccnc1)c1nc2ccccc2[nH]1 | 19 | 42* | 0 | -10 | .
C[C@H]1CN([C@@H](C)CO)C(=O)Cc2cc(NC(=O)C3CC3)ccc2O[C@H]1CN(C)Cc1ccc(Cl)c(Cl)c1 | . | . | . | . | 46*
COc1ccc(NC(=O)N(C)C[C@@H]2Oc3ccc(NS(=O)(=O)c4cccs4)cc3CC(=O)N([C@@H](C)CO)C[C@@H]2C)cc1 | . | . | . | . | -15
COc1cc(-c2nnc(-c3cc(OC)c(OC)c(OC)c3)o2)cc(OC)c1OC | 66* | -1 | 0 | -1 | 6
COc1cccc(C2c3[nH]c4ccccc4c3CCN2Cc2ncc[nH]2)c1 (stereo not given) | 14 | 2 | 0 | 1 | 53*
CCN1C(=O)/C(=C2\SC(=S)N(NC(=O)c3ccccc3O)C2=O)c2ccccc21 | 2 | 0 | 0 | 5 | 65*
CCCS(=O)(=O)N1CCCC(C(=O)NCCCN2CCN(c3ccccc3F)CC2)C1 (stereo not given) | 12 | -1 | 0 | 59* | -3
OCCO | 2 | 0 | 0 | 55* | i
COc1ccc(CSc2nc(C)[nH]c2[N+](=O)[O-])cc1[N+](=O)[O-] | 4 | 0 | 0 | 7 | .
O=C1C=CC(=O)c2c(O)c(N3CCN(CCO)CC3)c(Cl)c(O)c21 | -15 | -19 | 0 | 127* | 31*
COC1=C(Nc2ccc(C)cc2)C(=O)c2ccccc2C1=O | -19 | -8 | 0 | 3 | 51*
CC(C)(C)OC(=O)NCc1ccc(NC(=O)c2nc[nH]c2C(=O)NCCCNC(=O)c2[nH]cnc2C(=O)Nc2ccc(CNC(=O)OC(C)(C)C)cc2)cc1 | 52* | -10 | 0 | 6 | -4
COc1ccc(NC(=O)N(C)C[C@@H]2OCCCC[C@H](C)Oc3ccc(NC(=O)Nc4ccc5c(c4)OCO5)cc3C(=O)N([C@@H](C)CO)C[C@H]2C)cc1 | . | . | . | . | 5
O=C(CNC(=O)N1CC(=O)Nc2ccccc21)NCCCc1ccccc1 | 0 | 27* | 0 | 0 | .
Cc1ccc(C(C)C)c(OCC(=O)Nc2ccccc2N2CCN(C)CC2)c1 | 34 | -4 | 0 | -7 | 11
NC(=O)c1ccccc1N=Cc1ccccn1 | 78* | 1 | 0 | -2 | -1
O=C(Cc1ccc([N+](=O)[O-])cc1)N/N=C/c1ccc([N+](=O)[O-])o1 | 6 | 11 | 10* | -2 | -1
CCSc1nnc(NC(=O)c2cccnc2Cl)s1 | -5 | 0 | 0 | 8 | -1
Cc1ccc(/C=N\NC(=O)c2cncc(Br)c2)o1 | 17 | 2 | 0 | -2 | 15
O=C(O)Cc1cccc(=O)c(O)c1C(=O)O | 7 | 2 | 0 | -12 | 93*
COc1cc(Cl)c(C)cc1NC(=O)CN1CCN(C(=O)C2CC2)CC1 | 0 | 28* | 0 | 19 | 2
Cc1cccc(C(=O)NC(=S)NNC(=O)c2ccccc2Cl)c1 | 25 | 7 | 0 | 1 | 17
CNC(=O)C[C@H]1CC[C@@H]2[C@H](COc3ccc(NC(=O)NC(C)C)cc3C(=O)N2C)O1 | . | . | . | . | -7
CNC[C@@H]1Oc2cc(C#Cc3ccccn3)ccc2S(=O)(=O)N([C@@H](C)CO)C[C@H]1C | . | . | . | . | 34
CCOC(=O)c1ccc(N=c2sc(C(=O)OC)cc(=O)n2CCCN2CCOCC2)cc1 | 1 | 16 | 0 | -11 | 0
SMILES | Cardio protect | Glyco luc inh | aDG glyco up | Vif inh | ARNT-TACC3 inh
CN(C)CCCNCCCNC(=O)c1ccco1 | -2 | 6 | 0 | 65*! | 4
CNC[C@@H]1Oc2cc(C#Cc3ccccn3)ccc2S(=O)(=O)N([C@H](C)CO)C[C@H]1C | . | . | . | . | 46*
NC(=O)NC(CCC(=O)O)C(=O)O (stereo not given) | 0 | 0 | 0 | 65* | -1
COc1ccc(N(Cc2cc3cc(OC)ccc3[nH]c2=O)C(=O)c2cccnc2)cc1 | 109* | 3 | 0 | -3 | -2
COc1ccc2c(c1)CCc1c(C(=O)NC3CCCCC3)noc1-2 | -13 | -7 | 0 | -1 | 46*
COc1ccc(C=CC(=O)c2c(OC)cc(OC)c(OC)c2O)cc1 | 23 | 29* | 0 | 5 | -5
CC(C)CN=Cc1c(O)c([N+](=O)[O-])cc2oc3c(c12)CCCC3 | 95* | 0 | 0 | -3 | 4
CCOC(=O)C1CCN(C(=O)c2c(C)oc3c2C(=O)c2ccccc2C3=O)CC1 | -28 | -14 | 4.3* | . | -4
COc1ccc(/C=N/Nc2nnc(C)n2N)cc1OC | 0 | 7 | 0 | -4 | 54*
Cc1c(Cl)cccc1N=Cc1ccc([N+](=O)[O-])s1 | -11 | 35* | 0 | -2 | 12
C[C@@H]1CN([C@H](C)CO)C(=O)c2cc(C#CC3(O)CCCC3)cnc2O[C@H]1CN(C)C | . | . | . | . | -10
COc1ccc(N=c2oc3c(OC)cccc3cc2C(=O)NCc2ccco2)cc1OC | 52* | 19 | -1 | 3 | -2
COc1cc(C(=O)c2ccc3c(c2)OCO3)cc(OC)c1OC | 7 | 14 | 0 | 23 | -12
C[C@@H]1CCCCO[C@H](CN(C)Cc2ccc(C(=O)O)cc2)[C@@H](C)CN([C@H](C)CO)C(=O)c2cc(NC(=O)NC3CCCCC3)ccc2O1 | . | . | . | . | 6
C/C=C/c1ccc([C@@H]2[C@@H](CO)N(c3ncc(CC)s3)[C@H]2C#N)cc1 | . | . | . | . | 0
CCNc1cc2n(c(=O)n1)CCc1cc(OC)c(OC)cc1-2 | 18 | 3 | 0 | 13 | 26
CO[C@H]1CN(C)C(=O)c2cc(NC(=O)C3CCC3)ccc2OC[C@@H](C)NC[C@@H]1C | . | . | . | . | -10
CO[C@H]1CN(C)C(=O)c2cc(NC(=O)Nc3ccc(C(F)(F)F)cc3)ccc2OC[C@@H](C)NC[C@H]1C | . | . | . | . | 1
COCC(=O)Nc1ccc2c(c1)OC[C@@H](C)N(CC1CC1)C[C@@H](C)[C@@H](OC)CN(C)C2=O | . | . | . | . | -6
COc1ccc(OC)c(N)c1 | 1 | 3 | 0 | -5 | 4
O=C(Nc1cccc(-c2nc3ccccc3s2)c1)c1cc(-n2cnnc2)ccc1Cl | 76* | -1 | 0 | -6 | -8
O=C(O)c1cccc(NC(=S)N/N=C/c2ccccn2)c1 | 0 | -4 | 0 | 1 | 66*
C/C(=N\Nc1nc(-c2ccccn2)nc2ccccc12)c1ccc(F)cc1 | 7 | 4 | 0 | -16 | 5
